The structures appear in SMILES notation. Counter-ions that a name gives are not always drawn.

This assay deals with Danio rerio larvae (5 dpf). In words: excitability (activity period 17 minus period 16, 1-s interval sound) minus DMSO control (percentage points); higher = more acoustic excitability than DMSO larvae. The settings on record: 10 µM; exposure time: 3 h pre-incubation + 3 h imaging. On the procedure:
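Wild-type 5 dpf zebrafish larvae (n=48 per drug, 96-well plates, 28.5 °C) were exposed to Tocris FDA-approved library compounds at 10 µM (0.1% DMSO) for 3 h before and 3 h during imaging. Images were taken every 6 s during visual and acoustic stimuli, and larvae were tracked with Z-LaP Tracker. Each measure is the treated-group mean minus the DMSO control mean (n=844), in percentage points. This mapping covers compounds with 5-character plate codes.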
Turning to `COc1ccc(C(CN(C)C)C2(O)CCCCC2)cc1` (stereo unspecified) [Venlafaxine hydrochloride], the excitability turned out to be 8.91.

Values taken from the supplement of paper PMC9950053.
